Several values for one entry are separate records, joined by “and”; a condition that tells them apart may be missing. Identical values can stand only once. Inconclusive results are not listed. Activity calls are given as the source filed them. Calls come from the whole dose curve; as a rule, active = well fitted curve in either direction with a large enough effect; inconclusive = small, poorly fitted or top-dose-only effect; inactive = flat fitted curve, though single readings scatter.
Target: Neuropeptide S receptor (Homo sapiens) (UniProt Q6W5P4)
Sequence (Q6W5P4 whole entry, looked up): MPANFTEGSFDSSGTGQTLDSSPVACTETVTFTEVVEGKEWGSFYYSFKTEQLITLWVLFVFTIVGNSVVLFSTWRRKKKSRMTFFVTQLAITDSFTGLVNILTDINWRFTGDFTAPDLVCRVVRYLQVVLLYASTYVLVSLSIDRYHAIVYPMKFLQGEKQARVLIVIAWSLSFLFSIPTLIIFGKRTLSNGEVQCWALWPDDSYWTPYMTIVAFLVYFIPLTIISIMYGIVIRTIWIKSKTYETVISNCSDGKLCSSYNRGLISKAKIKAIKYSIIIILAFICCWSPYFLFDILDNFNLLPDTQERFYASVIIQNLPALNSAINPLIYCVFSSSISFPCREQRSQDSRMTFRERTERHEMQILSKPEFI
Assay: Confirmation Concentration-Response Assay for Antagonists of the Neuropeptide S Receptor: Robust Characterization of cAMP Signal Transduction
Settings: CHO-NPSR cells, NPS-stimulated cAMP TR-FRET; series mostly up to 50.7 µM; activity, negative = inhibition: at the top concentration

| Structure (SMILES) | Potency | activity, negative = inhibition |
| --- | --- | --- |
| CCOC(=O)CCCC(=O)Nc1ncnc2c1C(c1ccccc1)c1c(ccc3ccccc13)O2 (stereo unspecified) | 2.44 µM (active) |  |
| COc1ccc(C2c3c(ncn(CCN4CCOCC4)c3=N)Oc3ccc4ccccc4c32)cc1OC (stereo unspecified) | 2.74 µM (active) |  |
| COc1cccc(C2c3c(ncn(-c4cccc(OC)c4)c3=N)Oc3ccc4ccccc4c32)c1 (stereo unspecified) | 6.88 µM (active) |  |
| CCC(C)(CCN1CCOCC1)N(Cc1cc2ccccc2n(C)c1=O)C(=O)C1CCCCC1 (stereo unspecified) | 0.0546 µM (active) |  |
| CCOc1ccc(C2c3c(ncn(-c4ccccc4)c3=N)Oc3ccc4ccccc4c32)cc1OCC (stereo unspecified) | 3.45 µM (active) |  |
| COc1ccc(C2c3c(ncn(CCc4ccccc4)c3=N)Oc3ccc4ccccc4c32)cc1OC (stereo unspecified) | 27.4 µM (active) |  |
| COc1cccc(C2c3c(ncn(-c4cccc(C)c4)c3=N)Oc3ccc4ccccc4c32)c1 (stereo unspecified) | 9.72 µM (active) |  |
| CC(C)(C)OC(=O)Nc1ncnc2c1C(c1ccccc1)c1c(ccc3ccccc13)O2 (stereo unspecified) | 10.9 µM (active) |  |
| S=P(c1ccccc1)(c1ccccc1)c1c[n+](C/C=C/c2ccccc2)c2ccccn12 | 0.56 µM (active) |  |
| COc1cccc(C2c3c(ncn(-c4ccc(F)cc4)c3=N)Oc3ccc4ccccc4c32)c1 (stereo unspecified) | 12.2 µM (active) |  |
| O=C(NCc1ccccc1)Nc1ncnc2c1C(c1ccccc1)c1c(ccc3ccccc13)O2 (stereo unspecified) | 30.7 µM (active) |  |
| Nc1ncnc2c1C(c1ccccc1)c1c(ccc3ccccc13)O2 (stereo unspecified) | 6.88 µM (active) |  |
| N=c1c2c(ncn1-c1ccccc1)Oc1ccc3ccccc3c1C2c1ccc2c(c1)CCO2 (stereo unspecified) | 2.18 µM (active) |  |
| COc1cccc(C2c3c(ncn(-c4cccnc4)c3=N)Oc3ccc4ccccc4c32)c1 (stereo unspecified) | 8.67 µM (active) |  |
| COc1ccc(C2c3c(nc(Cc4ccccc4)[nH]c3=O)Oc3ccc4ccccc4c32)cc1OC (stereo unspecified) |  | 5.64% (inactive) |
| COc1ccc(C2c3c(n(CCCc4ccccc4)cnc3=N)Oc3ccc4ccccc4c32)cc1OC (stereo unspecified) | 24.4 µM (active) |  |

| Structure (SMILES) | Potency | activity, negative = inhibition |
| --- | --- | --- |
| O=C(CCc1ccccc1)Nc1ncnc2c1C(c1ccccc1)c1c(ccc3ccccc13)O2 (stereo unspecified) | 4.34 µM (active) |  |
| O=C(c1ccccc1)N(C(=O)c1ccccc1)c1ncnc2c1C(c1ccccc1)c1c(ccc3ccccc13)O2 (stereo unspecified) | 1.54 µM (active) |  |
| COc1cccc(C2c3c(ncn(-c4ccccn4)c3=N)Oc3ccc4ccccc4c32)c1 (stereo unspecified) | 17.3 µM (active) |  |
| S=P(c1ccccc1)(c1ccccc1)c1nc(CCCc2ccccc2)n2ccccc12 |  | 14.1% (inactive) |
| COc1cccc(C2c3c(ncn(-c4ccc5c(c4)OCO5)c3=N)Oc3ccc4ccccc4c32)c1 (stereo unspecified) | 4.34 µM (active) |  |
| COc1ccccc1C1c2c(ncn(-c3ccccc3)c2=N)Oc2ccc3ccccc3c21 (stereo unspecified) | 4.34 µM (active) |  |
| COc1cccc(C2c3c(ncn(-c4ccccc4)c3=N)Oc3ccc4ccccc4c32)c1 (stereo unspecified) | 8.67 µM (active) and 1.54 µM (active) |  |
| COc1ccc2c(c1)Oc1ncn(CCN3CCOCC3)c(=N)c1C2c1ccc(OC)c(OC)c1 (stereo unspecified) | 13.7 µM (active) |  |
| COc1cccc(C2c3c(ncn(-c4cccc(Cl)c4)c3=N)Oc3ccc4ccccc4c32)c1 (stereo unspecified) | 8.67 µM (active) |  |
| COc1cccc(C2c3c(ncn(-c4ccccc4C(C)(C)C)c3=N)Oc3ccc4ccccc4c32)c1 (stereo unspecified) | 12.2 µM (active) |  |
| CCOC(=O)CC(=O)Nc1ncnc2c1C(c1ccccc1)c1c(ccc3ccccc13)O2 (stereo unspecified) | 3.07 µM (active) |  |
| Fc1ccc(-c2c(P(=S)(c3ccccc3)c3ccccc3)n3ccccc3[n+]2C/C=C/c2ccccc2)cc1 | 0.471 µM (active) |  |
| COc1cccc(C2c3c(ncn(-c4ccc(C#N)cc4)c3=N)Oc3ccc4ccccc4c32)c1 (stereo unspecified) | 12.2 µM (active) |  |
| COc1ccc(C2C3=C(N=CN(CCN4CCOCC4)C3N)Oc3ccccc32)cc1OC (stereo unspecified) |  | -4.91% (inactive) |
| Cc1nc2ccccn2c1C(O)(c1ccccc1)c1ccccc1 |  | 12.1% (inactive) |

Source: PubChem BioAssay AID434936 (National Center for Advancing Translational Sciences (NCATS), 2010)
